Shown are actives, neighbours in structure and some others; about 3.4% of the full set was active somewhere.
Wnt bcat act = Wnt/beta-catenin pathway activators, primary screen, cell-based, plate reader, single point; Wnt/beta-catenin reporter cell assay, activator; activation, % at 9.35 µM; hit rate 1.2% among 300,000; AID 743398, 2014; in the data active = activation above about 30%, passing the limit was not always enough; inconclusive = no clear call, values can overlap the other calls;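 also: 0% = neutral control wells and 100% = positive control wells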
MITF TRPM1 HTS = activators of MITF-driven TRPM1 promoter reporter, primary screen, cell-based, SK-MEL-5, luciferase, single point. SK-MEL-5 TRPM1-promoter luciferase, 24 h; % of positive control, neutral wells = 0. activation, % at 12.5 µM. hit rate 0.75% among 300,000;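 active = mean activation of at least 80% with every replicate also reaching 80%; inconclusive = mean reaches 80% but some replicate falls short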;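 also: 0% = neutral control wells and 100% = parthenolide positive control wells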
esBAF inh = Bmi1 luciferase reporter increase in mESCs, primary screen, esBAF inhibitor project, mouse ES cells, Bmi1 luciferase knock-in, single point; hit rate 2% among 350,000; AID 602393, 2012; 24 h; 100% = twice the neutral-well signal; reporter increase, % at 12.5 µM; in the data active = activation above about 40%; inconclusive = no clear call, values can overlap the other calls;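 also: 0% = median of the plate's neutral control wells and 100% = double that signal; a rise in the Bmi1 reporter signal indicates esBAF inhibition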
miR-122 sensor = miR-122 Renilla sensor signal increase in Huh7, primary screen, miR-122 inhibitor project, cell-based, single point, plate reader | Huh7 miR-122 Renilla luciferase sensor, 48 h; neutral wells = 0, positive control = 100 | activation (reporter increase), % at 12.5 µM | hit rate 0.3% among 340,000;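 active = mean replicate activation score at least 90 and every replicate individually at or above 90; inconclusive = only one of the two criteria met; inactive = neither criterion met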;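 also: higher luciferase means less miR-122 activity so hits act as miR-122 inhibitors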
Env fusion inh = inhibitors of HIV-1 Env-driven cell-cell fusion, primary screen, HeLa-JRFL effector, CEM21 target cells, luciferase; inhibition, % at 12.3 µM; hit rate 1.1% among 360,000; AID 651610, 2012;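 active = mean replicate inhibition score of at least 50 and every replicate individually at or above 50; inconclusive = only one of the two criteria met; inactive = mean below 50 and not all replicates reaching 50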;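 also: 0% = plate neutral controls and 100% = maraviroc near 300 nM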
Active calls of the source: *; i = inactive; ? = inconclusive; . = no result given; [ ] = dose if it differs, or a comment.

SMILES | Wnt bcat act | MITF TRPM1 HTS | esBAF inh | miR-122 sensor | Env fusion inh
O=C1C=C(O)c2cccc(O)c2C1=O | -1 | -23 | -6 | -6 | .
Cc1noc(C)c1S(=O)(=O)Nc1ccc2c(c1)C(=O)N([C@@H](C)CO)C[C@@H](C)[C@@H](CN(C)Cc1ccncc1)OCCCC[C@H](C)O2 | . | . | 1 | -2[16.7 µM] | 1[16.7 µM]
CCOC(=O)C1=C(Nc2ccc(OC)cc2)OCC1=O | 36* | . | . | . | -9
C[C@@H]1CCCCO[C@H](CN(C)S(C)(=O)=O)[C@@H](C)CN([C@H](C)CO)C(=O)c2cc(NS(C)(=O)=O)ccc2O1 | . | . | 0 | 0[16.7 µM] | 7[16.7 µM]
Nc1ccn([C@@H]2O[C@H](CO)[C@@H](O)[C@@H]2O)c(=O)n1 | -5 | -15 | -44 | 2 | 47
Cc1cccc(NS(=O)(=O)c2ccc(-c3cnc(C4CC4)o3)cc2)c1C | -9 | -38 | -26 | 55 | -53
Cc1ccc2c(C)c(C(=O)N(C)C(C)c3ccon3)oc2c1C (configuration not stated) | ? | 109* | 51* | 1 | -58
CC(=O)Nc1nc(-c2ccc3c(c2)OCO3)cs1 | 53* | 65 | 39 | -5 | -49
COc1cccc(C(=O)Nc2ccc3ccccc3c2)c1 | 19 | . | -37 | 10 | -272
CC1(C)C2CCC1(C)C(OCC[N+](C)(C)CC(=O)OC1CCCCC1)C2 (configuration not stated) | -3 | -14 | -50 | -17 | 74*
O=C(N[C@H]1CC[C@H](CCNC(=O)C2CCOCC2)O[C@H]1CO)c1ccccn1 | . | . | 1 | . | 17[16.7 µM]
Cc1ccc2nc(-c3ccccc3)c(Cc3cccc(Cl)c3)n2c1 | 41* | . | ? | 3 | -140
COc1ccc(C(=O)Nc2ccc3nc(C)c(C)nc3c2)cc1 | 8 | 36 | 62* | 1 | -20
CCOC(=O)c1cc(-c2ccc(OC)cc2)n[nH]1 | 23 | . | 70* | . | -15
CN(C)C(=O)C[C@H]1CC[C@H]2[C@@H](COc3ccc(NC(=O)c4ccc(F)cc4)cc3C(=O)N2C)O1 | . | . | 0 | . | 4[16.7 µM]
COC(=O)c1ccc(/C=N/OCC(=O)NC2CCCCCCC2)cc1 | . | 16 | 16 | 163* | .
CS(=O)(=O)Nc1ccc2c(c1)[C@H]1C[C@H](CC(=O)NCc3cccnc3)O[C@@H](CO)[C@H]1O2 | . | . | -1 | -1[16.7 µM] | -1[16.7 µM]
O=C(N(Cc1ccccc1)c1ccccn1)C12CC3CC(CC(C3)C1)C2 | . | . | -15 | 4 | 122*
CO[C@H]1CN(C)C(=O)c2ccc(NC(C)=O)cc2OC[C@@H](C)N(C(=O)Cc2ccccn2)C[C@@H]1C | . | . | 0 | . | -18[16.7 µM]
CC1OC(CC(=O)O)CC2=C1C(=O)c1c(O)cccc1C2=O (configuration not stated) | -6 | . | . | -10 | 76*
CC(C)NC(=O)Nc1ccc2c(c1)CC(=O)N([C@H](C)CO)C[C@H](C)[C@H](CN(C)Cc1ccc(C(=O)Nc3ccccc3N)cc1)O2 | . | . | -21 | 114*[16.7 µM] | -76[16.7 µM]
CCOC(=O)c1cnc(SCC(=O)c2ccc(Cl)cc2)nc1N | 1 | . | 5 | 3 | .
C[C@@H]1CN([C@H](C)CO)C(=O)Cc2cc(NC(=O)Cn3cnnn3)ccc2O[C@H]1CN(C)C(=O)Nc1ccc(F)cc1 | . | . | 4 | 8[16.7 µM] | -9[16.7 µM]
C[C@@H]1CN([C@@H](C)CO)S(=O)(=O)c2ccc(-c3ccccc3)cc2O[C@H]1CN(C)S(C)(=O)=O | . | . | -2 | 4[16.7 µM] | 57*[16.7 µM]
COc1ccc(-c2cc(-c3ccc(OC)c(OC)c3)n[nH]2)c(O)c1 | . | . | . | 5 | -279
SMILES | Wnt bcat act | MITF TRPM1 HTS | esBAF inh | miR-122 sensor | Env fusion inh
CCCc1cn(CC[C@@H]2CC[C@@H](NC(=O)Cc3cccnc3)[C@@H](CO)O2)nn1 | . | . | -3 | . | 4[16.7 µM]
Cc1cc(Cl)ccc1OCC(=O)N1CC(C)CC(C)C1 (configuration not stated) | -3 | 7 | -12 | -5 | -37
N/C(Cc1cccs1)=N\OC(=O)COc1ccccc1 | 6 | 21 | 17 | -5 | .
COc1ccc(NC(=O)c2ccccc2O)c(OC)c1 | 19 | 58 | 53* | 14 | .
Cc1ccc(NC(=O)CC2CCCC2)c(Br)c1 | 10 | 57 | 50* | 1 | -12
CSc1ccc(/C=N/n2c(C3CCCCC3)n[nH]c2=S)cc1 | -2 | 5 | 1 | -6 | 22
CN(C)c1ccc(C(=O)OCc2ccccc2)cc1 | . | 60 | 50* | -8 | -153
Cc1ccc(P(=O)(c2ccc(C)cc2)[C@@H](NC(c2ccccc2)c2ccccc2)c2ccccc2)cc1 | -2 | . | . | . | -27
CCOC(=O)C(NC(=O)c1cccc(Cl)c1)(Nc1sc2c(c1C(N)=O)CCC2)C(F)(F)F (configuration not stated) | -2 | 1 | . | . | 2
Cc1cccc(C)c1OCC(=O)Nc1ccc2c(c1)OCCO2 | 18 | 35 | 43* | 5 | -103
Nc1cc([N+](=O)[O-])ccc1OCc1ccccc1 | 48* | 35 | . | . | -11
COc1ccc(Nc2ncnc3c2oc2ccccc23)cc1 | . | 69 | -13 | 0 | .
O=C(CCC1CCCC1)Nc1ccc([N+](=O)[O-])cn1 | . | 42 | 59* | -27 | -20
Cc1ccccc1Cn1ccc(-c2ccc3c(c2)OCO3)n1 | . | 73 | 60* | -7 | -30
O=C(C[C@H]1CC[C@@H]2[C@H](COC[C@@H](O)CN2S(=O)(=O)c2cccc(Cl)c2)O1)Nc1ccccc1 | . | . | 2 | 0[16.7 µM] | .
Cc1ccc(NS(=O)(=O)c2cc(C(=O)Nc3cccc([N+](=O)[O-])c3)ccc2C)cc1 | -7 | 5 | . | 131* | .
COc1ccc(OC)c(Nc2nc(-c3cccs3)cs2)c1 | 10 | 14 | 8 | 15 | -24
COc1cccc(NC(=O)Nc2ccc(C)c(Cl)c2)c1 | 12 | ? | 55* | 6 | -6
Cc1ccc(O)c(C2=Nc3ccccc3C2(C)C)c1 | -1 | 98* | 67* | -1 | -37
Cc1ccc(NC(=O)c2ccccc2OCC(=O)c2ccccc2)cc1 | . | . | 17 | -11 | -61
CCCn1c(=O)c(C(=O)Nc2ncccc2C)c(O)c2ccccc21 | 0 | -11 | . | 12 | 16
Cc1cccc(/C=C/c2ccccc2)n1 | 46* | . | 51* | -2 | -20
CC(C)NC(=O)N1C[C@H]2[C@@H](c3ccccc31)[C@@H](CO)N2C(=O)c1ccccc1 | . | . | -6 | 12[16.7 µM] | .
c1ccc(OCCCn2nnc(-c3cccnc3)n2)cc1 | 0 | 0 | 4 | -4 | .
